Source: PubChem BioAssay (National Center for Advancing Translational Sciences (NCATS))
VACV Venus inh – vaccinia inhibition (Venus reporter); Vaccinia virus Venus reporter expression, fluorescence; Potency, µM (series often up to 36.5 µM), actives largely listed as inhibitors; 0.46% of 330,000 active; calls by dose curve; tested in A549 cells; also: nearly all actives have a fitted effect of over 30% in size
Pf growth 96h – P. falciparum growth inhibition at 96 hours. P. falciparum luciferase reporter growth, 96 h. 6.9% of 320,000 active. Potency, µM (titrated, usually from 28.7 µM), usual class: inhibitors
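Compounds incubated with erythrocytes infected by luciferase-expressing P. falciparum (2% hematocrit, 0.05% parasitemia final) for 96 hours, 37 C in 5% CO2. Growth inhibition scored as decreased luciferase luminescence.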
HCV inh – blocks hepatitis C virus; Huh7.5.1 HCVcc-Cre infection, luciferase reporter, 44 h; Potency, µM (highest dose often 41.8 µM), most hits filed as inhibitors; 3.4% of 340,000 active; AID 651820
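After 44 h co-culture of compound, cells and HCVcc-Cre (~0.5 moi), substrate is added for 15 min at room temperature and luciferase measured over 15 sec. Cells were seeded at 1,000/well and pre-cultured 4 h.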
Pf growth 48h – P. falciparum growth inhibition at 48 hours (one generation); AID 504832; Potency, µM (titrated, usually from 28.7 µM), usual class: inhibitors; 5.9% of 310,000 active; P. falciparum luciferase growth in erythrocytes, 48 h
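Luciferase-expressing parasites in RBCs, 2% Hct / 0.1% parasitemia final; RPMI 1640 + 0.5% Albumax; 37 C, 5% CO2, one generation; luminescence read-out, lower signal = inhibition.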
NS1 inh – blocks influenza NS1 protein function | 0.4% of 270,000 active | Potency, µM (doses to about 46.1 µM) | AID 2326; calls by dose curve; also: actives are rising curves; nearly all actives have a fitted effect of over 50% in size
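Compounds were scored for reversing the slow growth caused by influenza A NS1 in S. cerevisiae, measured by optical density at 600 nm. Assay medium contained 2% galactose at pH 6.0; NS1-free yeast of the same strain were the positive control.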
VACV mCherry inh – vaccinia inhibition (mCherry reporter); Potency, µM (titrated, usually from 36.5 µM), hits mostly inhibitors; Vaccinia virus mCherry reporter infection, fluorescence; AID 720579; 0.63% of 310,000 active; calls by dose curve; tested in A549 cells; also: nearly all actives have a fitted effect of over 35% in size
A number is an active result; – = inactive; ? = inconclusive; · = no result shown; ! = not active in a repeat; [ ] = another dose, or the depositor's remark. Hits are enriched below; roughly 11% of the tested compounds scored in any of these assays. Unless noted, calls follow the shape of the dose curve; as a rule, active = well fitted inhibition curve with a large enough effect; inconclusive = small, poorly fitted or top-dose-only effect, or another doubt; inactive = no such curve, though single readings can be large or run the other way.

SMILES	VACV Venus inh	Pf growth 96h	HCV inh	Pf growth 48h	NS1 inh	VACV mCherry inh
COc1ccc(CC(CC(=O)O)C(=O)Nc2ccc(OC)cc2)cc1 (stereo not given)	·	?	–	–	–	·
CCCSc1ccc([C@@H]2[C@H]3C(=O)N(C)C(=O)[C@H]3[C@]3(C(=O)OC)CCCN23)cc1OC	–	·	–	·	·	–
COCCNC(=O)c1sc(=O)n(Cc2ccc(SC)cc2)c1C	–	·	·	·	·	–
CC(Sc1nnc(-c2ccccc2)c(-c2ccccc2)n1)C(=O)N1CCc2ccccc21 (stereo not given)	–	7.4µM	?	–	–	–
CCOC(=O)CNS(=O)(=O)c1cc(-c2nn(C)c(=O)c3ccccc23)ccc1C	–	–	–	–	?	–
O=C1NC(=O)C2(Cc3ccccc3N3CCCC32)C(=O)N1c1cccc(Cl)c1 (stereo not given)	·	2.33µM	–	–	–	·
Cc1nc(C)c(C(=O)N2CCCC(CCC(=O)NCc3ccc(F)c(F)c3)C2)s1 (stereo not given)	–	9.28µM	–	–	–	–
CC1CCCN(C(=O)c2ccccc2OC2CCN(S(C)(=O)=O)CC2)C1 (stereo not given)	–	?	–	–	–	–
COc1cc(Cl)c(S(=O)(=O)NCCN2CCOCC2)cc1Cl	–	·	–	–	–	–
O=Nc1c(O)[nH]c2ccc(Cl)c(Cl)c12	?	·	–	·	·	14µM
Cc1ccc(-c2nn(-c3ccccc3)cc2C(=O)Nc2ccc(C)c(S(=O)(=O)N3CCOCC3)c2)cc1	–	?	–	10.4µM	–	–
CC1CCN(C(=O)c2ccc(N(C)S(C)(=O)=O)cc2)CC1	–	?	–	–	–	·
CCc1ccc(N(C(=O)C(F)(F)F)C(C(=O)NC2CCCCC2)c2ccncc2)cc1 (stereo not given)	–	2.62µM	–	13.1µM	–	–
C[C@]12CCC3C(CC[C@H]4C[C@H](O)CC[C@]34C)C1C[C@@H](O)[C@@H]2O (stereo not given in full)	–	·	–	·	·	–
CCOc1ccccc1OCCCC(=O)N1CCN(S(=O)(=O)c2ccc(C)cc2)CC1	·	?	–	?	–	·
Cc1cccc2nc(CSc3nc4[nH]ncc4c(=O)n3-c3ccccc3Cl)cc(=O)n12	?	9.3µM	?	9.3µM	–	?
CCOC(=O)c1sc(NC(=O)c2cccs2)cc1C	–	·	?	–	–	·
CN(C)S(=O)(=O)c1cccc2c1C(=O)c1ccccc1C2=O	–	10.4µM	–	11.7µM	–	–
CCOC(=O)c1sc(NC(=O)c2sccc2C)cc1C	·	–	10µM	·	–	·
COc1ccccc1-c1cnc(C(O)c2c(C)cc(C)cc2C)[nH]1 (stereo not given)	–	·	·	·	·	–
Cc1ccc(-c2onc(C)c2C)cc1S(=O)(=O)Nc1cccc(Cl)c1C	–	·	·	·	·	–
CN(CC(=O)N1CCN(c2ccccn2)CC1)S(=O)(=O)c1cccc2nsnc12	–	9.28µM	–	–	–	–
O=C(C=P(c1ccccc1)(c1ccccc1)c1ccccc1)c1ccccc1-c1ccccc1C(=O)C=P(c1ccccc1)(c1ccccc1)c1ccccc1	3.55µM	·	?	·	·	?
Cc1cc(C)c(O)c(-c2n[nH]c3c2C(c2cccc(O)c2)N(Cc2ccco2)C3=O)c1 (stereo not given)	?	–	11µM	–	–	10µM
COc1cc2c(cc1OC)C(c1cccs1)N(C(=S)NC(C)C)CC2 (stereo not given)	–	?	?	2.62µM	·	–
SMILES	VACV Venus inh	Pf growth 96h	HCV inh	Pf growth 48h	NS1 inh	VACV mCherry inh
COc1ccc(C2c3ccc4ccccc4c3Oc3ncn(CCN4CCOCC4)c(=N)c32)cc1 (stereo not given)	·	6.6µM	?	12µM	–	·
O=C(ONC1=NCCCCC1)c1c(F)cccc1F	–	–	?	13.1µM	–	–
CCC(C)(C)C1CCC(=NNc2nc3ccccc3[nH]2)CC1 (stereo not given)	·	10.4µM	?	10.4µM	–	·
O=C(Cn1nnc2c(sc3nc4c(c(-c5ccccc5)c32)CCC4)c1=O)c1ccccc1	–	–	–	–	–	·
CCOC(=O)C1=C(CC)Nc2ccccc2N=C1NC(=O)c1cccc(S(=O)(=O)N2CCOCC2)c1	·	?	–	?	·	·
CN(C)c1ccc(C=NCCC2(O)CCOC(C)(C)C2)cc1 (stereo not given)	–	–	–	–	–	–
O=C(N/N=C/C=C\c1cccc([N+](=O)[O-])c1)c1ccccn1	·	?	–	–	–	·
Nc1ncnc2c1c(I)cn2C1OC(CO)C(O)C1O (stereo not given)	?	·	·	·	·	15.8µM!
O=C1NC(c2ccccn2)Nc2sc3c(c21)CCC3 (stereo not given)	–	–	–	–	–	–
COC(=O)c1ccc(C(=O)Nc2ccc(F)cc2)cc1	–	–	7.1µM	–	·	–
CCc1ccc(NC(=O)COc2coc(CN3CCN(c4ccccc4)CC3)cc2=O)cc1	–	?	?	5.22µM	·	–
COc1ccc(-c2coc3cc(O)cc(O)c3c2=O)cc1	–	–	–[8.37 µM]	–	–	–
CC(=O)Nc1c(O)nc(SCC(=O)Nc2ccc(C(C)=O)cc2)[nH]c1=O	–	–	–	–	–	–
O=C(N/N=C/c1cc(Cl)ccc1O)c1ccccc1Br	·	?	?	3.7µM	·	·
COc1cc([C@@H]2[C@H]3CNCC=C3C(C#N)=C(N)C2(C#N)C#N)ccc1OC(C)C	–	–	?	13µM	–	·
Cn1cc(CNC(=O)c2ccc3nc(Cc4ccccc4F)oc3c2)cn1	–	–	–	–	–	–
COc1cc2c(cc1OC)C(C)N(C(=O)c1cccs1)CC2 (stereo not given)	–	–	?	–	–	–
COc1ccc(OC)c(NC(=O)CNC(c2ccccc2)c2ccccc2)c1	·	9.28µM	?	11.7µM	–	·
O=C(CN1CCN(C(=O)c2cccc(S(=O)(=O)N3CCCC3)c2)CC1)Nc1ccc(F)cc1	–	?	–	?	·	–
O=C(Nc1ccc([N+](=O)[O-])cc1)c1cc(-c2ccccn2)nc2c(Cl)cccc12	–	14.7µM	?	–	–	–
NC(=Nc1nc(-c2ccccn2)cc2ccccc12)c1ccccn1	?	·	?	·	·	0.32µM
COC(=O)/C(=C\c1ccc2c(c1)c1ccccc1n2C)NC(=O)c1ccccc1	–	1.2µM	–	?	–	–
O=C(NCCC1CCCCN1S(=O)(=O)c1ccc(F)cc1)C(=O)NCc1ccncc1 (stereo not given)	–	?	–	–	·	–
Clc1ccc(CN2CCC(Cc3ccccc3)CC2)cc1	?	8.28µM	–	–	–	–
CN(C)c1ccc(/C=C2\SC(=S)N(Nc3ncc(C(F)(F)F)cc3Cl)C2=O)cc1	·	–	–	–	–	·
Cc1cc(C)c(NC(=O)Cn2c(=O)n(Cc3ccc4c(c3)OCO4)c(=O)c3ccccc32)c(C)c1	–	·	·	·	·	–
